Data from PubChem BioAssay (NCATS).
Records with an inconclusive call do not appear. Where a call stands in place of a potency, no number is given. Active and inactive are the calls of the source. Calls follow the shape of the dose curve; as a rule, active = well fitted inhibition curve with a large enough effect; inconclusive = small, poorly fitted or top-dose-only effect; inactive = no such curve, though single readings can be large or run the other way.

What follows are compounds tested against Cytochrome P450 2C19 (Homo sapiens) (UniProt P33261) (assay: qHTS Assay for Inhibitors and Substrates of Cytochrome P450 2C19 (AID 899; also: nearly all actives have a fitted effect of over 60% in size)). Details: recombinant CYP2C19, luciferin-H EGE luminescence; series mostly up to 11.4 µM.
Method: NIH Molecular Libraries Screening Centers Network [MLSCN]
NIH Chemical Genomics Center [NCGC]
The P450 gene superfamily is involved in the metabolism and clearance of xenobiotics. This assay used human CYP2C19 to measure the hydroxylation of ethylene glycol ester of 6' deoxyluciferin (Luciferin-H EGE; […]) to luciferin. The luciferin is then measured by luminescence after the addition of a luciferase detection reagent. Luciferin-H EGE concentration in the assay was equal to its KM for CYP2C19. Inhibitors and some substrates limit the production of luciferin, and decrease measured luminescence.
NCGC Assay Protocol Summary:
Two uL of enzyme and substrate mix (final concentrations: 5nM CYP2C19, 10uM Luciferin-H EGE, 50mM KPO4) were dispensed into a white, solid bottom 1536-well microtiter plate. 23nL of compound was transferred by a pin tool. The plate was incubated at 37C for 10 min. Two uL of an NADPH regeneration solution (Promega supplied reagent) was dispensed and the reaction was allowed to continue for 60 min at 37C. Then the reaction was stopped by reconstituted luciferin detection buffer. After another 20 min of incubation the plate was read on the ViewLux (Perkin Elmer) at 60 sec exposure and 2x2 binning. This protocol was carried out with Promega-Glo reagents and further information can be found at http://www.promega.com/tbs/tb325/tb325.pdf. Data were normalized to the to AC100 inhibition (57uM ketoconazole).
Keywords: P450, CYP2C19, Luciferase, MLSMR, MLSCN, NIH Roadmap, qHTS, NCGC
Potency is read from the fitted curve at half-maximal effect.

Cytochrome P450 2C19 (Homo sapiens), sequence (P33261 whole entry, looked up): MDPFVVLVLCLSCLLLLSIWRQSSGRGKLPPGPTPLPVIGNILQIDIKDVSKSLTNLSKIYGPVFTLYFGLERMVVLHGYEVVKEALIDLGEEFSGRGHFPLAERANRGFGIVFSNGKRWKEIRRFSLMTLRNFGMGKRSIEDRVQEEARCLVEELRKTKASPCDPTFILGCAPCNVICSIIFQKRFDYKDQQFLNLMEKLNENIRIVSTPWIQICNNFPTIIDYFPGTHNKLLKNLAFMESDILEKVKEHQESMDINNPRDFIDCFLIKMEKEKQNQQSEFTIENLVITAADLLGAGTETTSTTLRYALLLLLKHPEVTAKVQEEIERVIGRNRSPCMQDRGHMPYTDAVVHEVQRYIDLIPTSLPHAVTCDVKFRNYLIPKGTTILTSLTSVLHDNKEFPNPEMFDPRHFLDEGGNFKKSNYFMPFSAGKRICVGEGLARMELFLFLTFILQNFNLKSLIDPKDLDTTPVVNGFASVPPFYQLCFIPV

Compound | Potency
COc1cccc(C2C(C)CCC3C(=O)N(C)C(C(C)C)C(=O)N32)c1 (stereo not given) | inactive
CCOC(=O)[C@]1(C(/C=C/c2ccco2)NC(=O)OC)CCCC1=O (stereo not given in full) | inactive
CC(=O)OC[C@@H]1O[C@@H](O/N=C2/C[C@@H](O)[C@@H](O)[C@@H]3[C@@H]4C(=O)N(C(C)(C)C)C(=O)[C@H]4CC[C@H]23)[C@H](OC(C)=O)[C@H](OC(C)=O)[C@@H]1OC(C)=O | inactive
COC(=O)NC(CC(C)=O)c1ccccc1 (stereo not given) | inactive
CCCCC#CC1C=CC(Oc2cc(OC)c(OC)c(OC)c2)C(CO)O1 (stereo not given) | inactive
COC(=O)C1=C(C)N(Cc2ccccc2)C2=C(C(C)=O)C(c3ccccc3)[C@@](O)(C(=O)OC)C(=O)N2C1c1ccccc1 (stereo not given in full) | inactive
CC12C=C(/C=C/c3ccc(F)cc3)C(C)(C1)C(c1ccc(F)cc1)CC2=O (stereo not given) | 2.51 µM (active)
CC12C=C(/C=C/c3ccc(Br)cc3)C(C)(C1)C(c1ccc(Br)cc1)CC2=O (stereo not given) | inactive
CCOC(=O)OCC1OC(c2ccccc2)C=CC1Oc1ccc(F)cc1C (stereo not given) | 2 µM (active)
C=C(C)C(=O)OCC1CN2C(CCC(C)C2c2ccc(Br)cc2)C(=O)O1 (stereo not given) | inactive
CCN1C(C)=C(C(=O)OC)C(c2ccccc2)N2C(=O)[C@](O)(C(=O)OC)CC(C#N)=C12 (stereo not given in full) | inactive
CC1CCC2C(=O)N3C(CCC(C)[C@@H]3c3ccc(-c4ccco4)cc3)C(=O)N2C1c1cccc(N2CCCC2=O)c1 (stereo not given in full) | inactive
CC(=O)OCC1OC(C#CC(C)(C)C)C=CC1OC(C)=O (stereo not given) | inactive
COc1cccc(/C=C/C2=CC3(C)CC2(C)C(c2cccc(OC)c2)CC3=O)c1 (stereo not given) | 2 µM (active)
COC(=O)NC(/C(C(=O)OC)=C(\C)NCc1ccccc1)c1ccc(F)cc1 (stereo not given) | 0.251 µM (active)
COC(=O)C1=C(C)N(Cc2ccccc2)C2=C3C(=O)CCCC3[C@@](O)(C(=O)OC)C(=O)N2C1c1ccccc1 (stereo not given in full) | inactive
COc1ccc(/C=C/NC(=O)c2ccc(OC)cc2)cc1 | inactive
CCCCCCC(=O)Cc1cc(OC)c(OC)cc1/C=C(/C(C)=O)C(=O)OC | 2 µM (active)
COC(=O)C1=C(C)N(Cc2ccccc2)[C@]23O[C@](C(=O)OC)(C(=O)N2C1c1ccccc1)C1CCCC(=O)C13 (stereo not given in full) | inactive
CCOC(=O)CCCCC1=CC2=CC(=O)C(C)(O)C(=O)C2=CO1 (stereo not given) | inactive

Compound | Potency
OCC1OC(C#Cc2ccccc2)C=CC1OCc1ccccc1 (stereo not given) | 0.0126 µM (active)
COC(=O)C(C(=O)OC)C1O[C@@]23COCCC2(C)C3c2ccccc21 (stereo not given in full) | inactive
COC(=O)NC(/C=C/c1ccco1)[C@@]1(C(=O)OC)CCCC1=O (stereo not given in full) | inactive
COCC#Cc1ccc(C2NC(C(=O)O)CCC2C)cc1 (stereo not given) | inactive
C[C@@H]1O[C@H]2C3=C(C(=O)[C@H]4O[C@@H]4[C@H]3O)[C@@H]1[C@@H]1[C@@H](C)OC=C3[C@H](O)[C@H]4O[C@@H]4/C(=N\OCc4ccccc4)[C@]312 | 0.631 µM (active)
CCCCCCC#CC1C=CC(Oc2ccc(C=O)cc2)C(CO)O1 (stereo not given) | 3.98 µM (active)
C=CCC1(c2ccccc2)Oc2ccc(C)cc2-c2nc3cc(Cl)c(Cl)cc3nc21 (stereo not given) | inactive
COc1ccc(/C=C/NC(=O)Cc2ccc(OC)c(OC)c2)cc1 | inactive
COC(=O)NC(CC(C)=O)c1cccs1 (stereo not given) | inactive
CC(=O)OCC1OC(C#CC2=CCCCC2)C=CC1OC(C)=O (stereo not given) | inactive
COC(c1ccccc1Br)C(C)/C=C/CCO (stereo not given) | 1.58 µM (active)
COC(=O)NC(/C=C/c1ccccc1)[C@]1(C(C)=O)CCCC1=O (stereo not given in full) | inactive
C=C(C)C(O)/C=C/c1ccccc1OC (stereo not given) | inactive
Cc1cc(C)cc(C#CC2C=CC(Oc3ccc(C4CCCC4)cc3)C(CO)O2)c1 (stereo not given) | inactive
COC(=O)C1=C(C)N(Cc2ccccc2)[C@]23O[C@](C(=O)OC)(C(=O)N2C1c1ccccc1)C(C(=O)OC)=C3C(=O)OC (stereo not given in full) | 1.58 µM (active)
OCC1OC(c2ccc3c(c2)OCO3)C=CC1Oc1ccc(C2CCCC2)cc1 (stereo not given) | inactive
COC(=O)[C@@]1(Cc2ccccc2)[C@H]2c3cc(C(=O)N4CCCC4)[nH]c3C[C@H]2CN1C(=O)c1ccccc1 | 0.501 µM (active)
C[C@@H]1OC2C3=C(C(=O)[C@H]4O[C@@H]4[C@H]3O)[C@@H]1[C@H]1[C@H](C)OC=C3[C@H](O)[C@H]4O[C@H]4/C(=N\OCc4ccccc4)[C@@]321 | inactive
C=C(C)C(O)C(CC/C=C(\C)C(=O)OCC)OC (stereo not given) | inactive
CC(=O)c1ccc(OC2C(O)COC2/C=C/c2ccc(Cl)cc2)cc1 (stereo not given) | inactive
